Results filed as inconclusive are left out. Entries that show only a call come without a potency. The source made the active and inactive calls. The call rests on the fitted dose curve; in most records, active means well fitted cell-killing curve with a large enough effect; inconclusive means small, poorly fitted or top-dose-only effect; inactive means no such curve, though single readings can be large or run the other way.
Test: qHTS of pediatric cancer cell lines to identify multiple opportunities for drug repurposing: Primary screen for A673 cells (AID 1347092); further: nearly all actives have a fitted effect of over 45% in size
Settings: A673 Ewing sarcoma viability, CellTiter-Glo ATP luminescence, 48 h; series mostly up to 46 µM
Description: Drug repurposing or repositioning has been offered as a strategy for drug development in oncology programs. This approach has special potential for childhood cancers and other rare or orphan diseases, where the expected return on new drug development has been a disincentive to pharmaceuticals. […] In this project we exploit the poly-pharmacology of drugs to discover new indications via phenotypic screening of a panel of 19 well-characterized cell lines derived from solid tumors seen in children and adolescents. The goal is to identify approved drugs with previously unrecognized anticancer properties that has the potential to reveal new mechanisms and biological processes involved in carcinogenesis or drug resistance. We employed a titration-based paradigm (quantitative high-throughput screening or qHTS), where all compounds were tested at multiple concentrations for their effect on cell viability. Concentration-response curves (CRCs) were derived directly from the primary screen, and both potency and efficacy values were used to identify compounds with robust bioactivity profiles. We screened the NIH Chemical Genomics Center (NCGC) Pharmaceutical Collection (NPC) and Mechanism Interrogation Plate (MIPE) small molecule collections of approved and investigational compounds against these cell lines; and measured metabolically active cells after 48 hours of compound treatment as a proxy for cell viability. […] Assay Submitter: Nathalia J. Martinez, National Center for Advancing Translational Sciences, National Institutes of Health, Rockville, MD, USA; email: natalia.martinez@nih.gov. Shen, M et al. Quantitative high-throughput phenotypic screening of pediatric cancer cell lines identifies multiple opportunities for drug repurposing. Oncotarget 2017 Dec 19;9(4):4758-4772. PMID 29435139.
The cells were obtained from University of North Carolina (UNC), Pediatric Preclinical Testing Program (PPT), and Coriell Institute (CI). qHTS cell viability assay: Cells were assayed in growth media at a density of 500-1,000 cells/well. Five microliters of cells were dispensed into 1,536-well, white, solid-bottom, TC-treated plates (Greiner Bio One) using a multidrop dispenser and incubated at 37 degrees C, 5% CO2, under a humidified atmosphere for 5 hours. Twenty-three nanoliters of compounds and controls (neutral control DMSO or positive control bortezomib at final concentration of 2.3 uM) were subsequently transferred by Kalypsys pintool. For primary screens, the MIPE collection was tested at 11-point dilutions (final concentrations range from 0.78 nM to 46 µM) and the NPC collection at 8-point dilutions (final concentrations range from 0.59 nM to 46 µM). Compounds tested in follow-up screens were assayed at 11-point dilutions. Cells were incubated for 48 hours, followed by addition of 3 uL of CellTiter-Glo (Promega). After a 15min incubation at room temperature, samples were analyzed for luminescence intensity using a ViewLux High-throughput CCD imager equipped with clear filters.
With `O=C(O)C1(C(=O)O)CCC1.[NH2-].[NH2-].[Pt+2]` the Potency was “inactive”.
In the case of `C[C@@H](O)[C@H]1C(=O)N2C(C(=O)O)=C([C@H]3CCCO3)S[C@H]12`, the Potency was “inactive”.
In the case of `CCC1Nc2cc(Cl)c(S(N)(=O)=O)cc2S(=O)(=O)N1` (stereo not given), the Potency was “inactive”.
For `NC(=S)N/N=C/c1cccnc1`, the Potency was “inactive”.
In the case of `CC(=O)Oc1ccc(C)cc1`, the Potency was “inactive”.
For `CC(C)Nc1cccnc1N1CCN(C(=O)c2cc3cc(NS(C)(=O)=O)ccc3[nH]2)CC1`, the Potency was “inactive”.
With `CN1CCN(c2c(F)cc3c(=O)c(C(=O)O)cn4c3c2SCC4)CC1` the Potency was “inactive”.
With `NCCNC(=O)c1ccc(Cl)cn1` the Potency was “inactive”.
In the case of `CC(C)n1c(/C=C/[C@@H](O)C[C@@H](O)CC(=O)O)c(-c2ccc(F)cc2)c2ccccc21`, the Potency was 5.31 µM (active).
For `CC(O)Cn1cnc2c1c(=O)n(C)c(=O)n2C` (stereo not given), the Potency was “inactive”.
For `CCCCCCCCOc1ccc(C(=O)c2ccccc2)c(O)c1`, the Potency was “inactive”.
With `COC(=O)C(c1ccccc1Cl)N1CCc2sccc2C1` (stereo not given) the Potency was “inactive”.
With `CCN(CC)CCOC(=O)C(Cc1cccc2ccccc12)CC1CCCO1` (stereo not given) the Potency was “inactive”.
With `COc1ccc(C(=O)c2ccccc2O)c(O)c1` the Potency was “inactive”.
For `CC(=O)OCC(=O)[C@H]1CC[C@H]2[C@@H]3CCC4=CC(=O)CC[C@]4(C)[C@H]3CC[C@]12C`, the Potency was “inactive”.
In the case of `C[N+]12CCC(CC1)C(OC(=O)C(O)(c1ccccc1)c1ccccc1)C2` (stereo not given), the Potency was “inactive”.
For `CN1CCC(OC(c2ccccc2)c2ccccc2)CC1`, the Potency was “inactive”.
With `CC(C)(C)NC[C@H](O)COc1cccc2c1CCCC2=O` the Potency was “inactive”.
In the case of `FC1(F)C(F)(F)C(F)(F)C2(F)C(F)(F)C(F)(F)C(F)(F)C(F)(F)C2(F)C1(F)F` (stereo not given), the Potency was “inactive”.
With `CCC(CC)(CC(=O)Nc1cccc(/C=C/c2nc(C3CCC3)cs2)c1)C(=O)O` the Potency was “inactive”.
In the case of `Cc1cccc(C)c1NC(=O)c1ccccc1C(=O)O`, the Potency was “inactive”.
In the case of `C[C@@H](O)[C@H]1C(=O)N2C(C(=O)O)=C(S[C@@H]3CN[C@H](CNS(N)(=O)=O)C3)[C@H](C)[C@H]12`, the Potency was “inactive”.
With `NS(=O)(=O)c1cc2c(cc1Cl)NC(CC1CCCC1)NS2(=O)=O` (stereo not given) the Potency was “inactive”.
With `NS(=O)(=O)c1cc(C(=O)O)cc(N2CCCC2)c1Oc1ccccc1` the Potency was “inactive”.
For `CCN(CC)CCOC(=O)C1(c2ccccc2)CCCC1`, the Potency was “inactive”.
With `CC(C(=O)O)c1cccc(Oc2ccccc2)c1` (stereo not given) the Potency was “inactive”.
With `Cc1cccc(C)c1NC(=O)CN1CCCCCC1` the Potency was “inactive”.
In the case of `Cc1ccc(O)c([C@H](CCN(C(C)C)C(C)C)c2ccccc2)c1`, the Potency was “inactive”.
With `CCCCC(CC)COC(=O)c1ccc(N(C)C)cc1` (stereo not given) the Potency was “inactive”.
For `CNCCCCOc1ccccc1Cc1ccccc1`, the Potency was 26.6 µM (active).
In the case of `Nc1nc(-c2ccccc2)c(Br)c(=O)[nH]1`, the Potency was “inactive”.
In the case of `O=C(O)C(Cc1cc(I)c(O)c(I)c1)c1ccccc1` (stereo not given), the Potency was “inactive”.
For `CN(C)CCN1C(=O)c2ccccc2N(C)c2ccccc21`, the Potency was “inactive”.
In the case of `CC(C)(Cc1c[nH]c2ccccc12)NCC(O)COc1ccccc1C#N` (stereo not given), the Potency was “inactive”.
With `CC(CNC1CCCCC1)OC(=O)c1ccccc1` (stereo not given) the Potency was “inactive”.
With `Cc1cc(CC(=O)O)c(C)n1-c1ccc(Cl)cc1` the Potency was “inactive”.
For `N#CCC(=O)NN`, the Potency was “inactive”.
For `O=C(NCCc1c[nH]c2ccccc12)c1cccnc1`, the Potency was “inactive”.
For `CCCCOC(=O)CC(CC(=O)OCCCC)(OC(C)=O)C(=O)OCCCC`, the Potency was “inactive”.
For `CC1(C)OC[C@@H]2O[C@@]3(C(=O)O)OC(C)(C)O[C@H]3[C@@H]2O1`, the Potency was “inactive”.

— PubChem BioAssay (NCATS)
Potency means the concentration at half of the fitted maximal effect.
